According to ChEMBL document CHEMBL3988442, “University of Dundee, Small-Polar-MMV Screening Library” (2021):
For some assays here: Results with a measured potency or affinity are listed apart.

Columns and labels:
Design in all cases: scale not given: direction of the effect not stated beside the values
[1] = biological target: Protein translocase subunit SecA (Escherichia coli (strain K12)) (UniProt P10408); test: Assay to Identify E. coli SecA ATPase Inhibitors; assay type: functional; conditions: 30 µM
[2] = biological target: T1, Ubiquitin-activating enzyme e1, putative (Leishmania donovani (strain BPK282A1)) (UniProt E9BSI1); test: Leishmania donovani Ubiquitin Activating Enzyme (LdE1); assay type: functional; conditions: 30 µM
T1 sequence (whole entry): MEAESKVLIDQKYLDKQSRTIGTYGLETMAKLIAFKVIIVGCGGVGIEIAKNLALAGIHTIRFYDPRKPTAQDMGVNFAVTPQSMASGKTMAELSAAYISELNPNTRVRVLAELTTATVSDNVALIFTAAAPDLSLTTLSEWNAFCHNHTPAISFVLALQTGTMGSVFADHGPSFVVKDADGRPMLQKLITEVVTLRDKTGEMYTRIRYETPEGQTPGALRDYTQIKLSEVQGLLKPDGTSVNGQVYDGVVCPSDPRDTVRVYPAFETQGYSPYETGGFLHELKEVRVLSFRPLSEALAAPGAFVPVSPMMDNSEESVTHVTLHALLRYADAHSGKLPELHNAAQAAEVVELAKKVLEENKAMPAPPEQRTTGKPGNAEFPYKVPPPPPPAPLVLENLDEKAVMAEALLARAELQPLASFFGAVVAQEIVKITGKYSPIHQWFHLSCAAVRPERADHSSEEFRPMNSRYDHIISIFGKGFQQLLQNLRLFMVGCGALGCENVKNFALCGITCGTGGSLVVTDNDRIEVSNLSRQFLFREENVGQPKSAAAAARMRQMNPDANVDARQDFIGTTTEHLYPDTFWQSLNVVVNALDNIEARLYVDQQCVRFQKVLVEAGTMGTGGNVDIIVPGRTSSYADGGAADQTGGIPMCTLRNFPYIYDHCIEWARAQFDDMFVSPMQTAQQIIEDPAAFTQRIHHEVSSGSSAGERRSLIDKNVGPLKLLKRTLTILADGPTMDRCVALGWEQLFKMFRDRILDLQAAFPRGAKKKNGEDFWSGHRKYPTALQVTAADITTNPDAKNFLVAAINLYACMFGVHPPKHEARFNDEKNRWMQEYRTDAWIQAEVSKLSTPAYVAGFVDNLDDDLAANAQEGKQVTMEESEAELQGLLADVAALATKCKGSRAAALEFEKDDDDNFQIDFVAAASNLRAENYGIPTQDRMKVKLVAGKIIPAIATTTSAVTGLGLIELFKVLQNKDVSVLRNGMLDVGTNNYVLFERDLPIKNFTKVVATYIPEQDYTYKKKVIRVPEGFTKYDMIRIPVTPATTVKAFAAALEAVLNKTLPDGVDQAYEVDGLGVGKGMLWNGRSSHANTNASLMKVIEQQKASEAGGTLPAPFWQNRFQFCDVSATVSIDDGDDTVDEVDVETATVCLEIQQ

[3] = biological target: AMP-activated protein kinase, AMPK (Homo sapiens) (UniProt P54646+O43741+P54619+Q9UGJ0+Q9Y478+Q13131+Q9UGI9); test: AMP-dependent Kinase enzyme assay. An in vitro enzyme assay that detects ADP turnover that is directly proportional to AMPK activity. This uses naive AMPK that is activated during the assay with MK-8722; assay type: functional; conditions: 30 µM
[4] = biological target: Sialic acid-binding Ig-like lectin 9 (Homo sapiens) (UniProt Q9Y336); test: Hs-Siglec9 ALPHAscreen SOP 20170721; conditions: 10 µM
Trypanosoma cruzi = test: Trypanosoma cruzi phosphomannomutase and mannose-1-phosphate guanylyltransferase assay; assay type: functional; conditions: 10 µM
[5] = biological target: T2, Arginase-2, mitochondrial (Homo sapiens) (UniProt P78540); test: in vitro enzyme assay to detect the production of urea directly proportional to the activity of Arginase II; assay type: functional; conditions: 33.3 µM; note: in the data most compounds retested in dose-response had high values
T2 sequence (whole entry): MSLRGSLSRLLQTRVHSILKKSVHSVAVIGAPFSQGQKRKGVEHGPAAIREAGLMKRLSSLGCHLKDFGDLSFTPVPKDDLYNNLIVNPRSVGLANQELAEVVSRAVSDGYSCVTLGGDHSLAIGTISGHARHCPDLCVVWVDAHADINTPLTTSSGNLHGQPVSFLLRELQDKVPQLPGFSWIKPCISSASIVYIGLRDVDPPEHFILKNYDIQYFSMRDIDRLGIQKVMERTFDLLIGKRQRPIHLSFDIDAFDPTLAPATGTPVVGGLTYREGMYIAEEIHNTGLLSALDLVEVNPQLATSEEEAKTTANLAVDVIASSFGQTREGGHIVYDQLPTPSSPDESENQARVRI

[6] = biological target: T3, Proteasome subunit beta (Trypanosoma cruzi) (UniProt O96673); test: Trypanosoma cruzi proteasome chymotrypsin-like activity (TcProtChymo) assay.; note: in the data most compounds retested in dose-response had high values; assay type: functional; conditions: 9.37 µM
T3 sequence (whole entry): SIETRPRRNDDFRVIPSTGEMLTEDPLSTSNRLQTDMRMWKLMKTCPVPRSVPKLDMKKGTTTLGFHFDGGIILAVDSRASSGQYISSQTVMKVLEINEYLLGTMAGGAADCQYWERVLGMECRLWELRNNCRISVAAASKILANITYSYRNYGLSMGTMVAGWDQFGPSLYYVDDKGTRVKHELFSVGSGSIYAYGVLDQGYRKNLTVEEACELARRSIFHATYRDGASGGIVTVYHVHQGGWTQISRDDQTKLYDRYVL

Homo sapiens = species: Homo sapiens; test: To identify inhibition of the IFN signalling (Jak-Stat) pathway via expression of an eGFP reporter gene under the control of an IFN-stimulated response element (ISRE) containing MxA promoter.; assay type: functional; conditions: 30 µM
[7] = biological target: T4, Tyrosyl-tRNA synthetase, putative (Trypanosoma cruzi (strain CL Brener)) (UniProt Q4DSP6); test: Trypanosoma cruzi tyrosyl tRNA synthetase (TcYRS) _High Tyrosine SOP; assay type: functional; conditions: 30 µM; note: in the data most compounds retested in dose-response had high values
T4 sequence (whole entry): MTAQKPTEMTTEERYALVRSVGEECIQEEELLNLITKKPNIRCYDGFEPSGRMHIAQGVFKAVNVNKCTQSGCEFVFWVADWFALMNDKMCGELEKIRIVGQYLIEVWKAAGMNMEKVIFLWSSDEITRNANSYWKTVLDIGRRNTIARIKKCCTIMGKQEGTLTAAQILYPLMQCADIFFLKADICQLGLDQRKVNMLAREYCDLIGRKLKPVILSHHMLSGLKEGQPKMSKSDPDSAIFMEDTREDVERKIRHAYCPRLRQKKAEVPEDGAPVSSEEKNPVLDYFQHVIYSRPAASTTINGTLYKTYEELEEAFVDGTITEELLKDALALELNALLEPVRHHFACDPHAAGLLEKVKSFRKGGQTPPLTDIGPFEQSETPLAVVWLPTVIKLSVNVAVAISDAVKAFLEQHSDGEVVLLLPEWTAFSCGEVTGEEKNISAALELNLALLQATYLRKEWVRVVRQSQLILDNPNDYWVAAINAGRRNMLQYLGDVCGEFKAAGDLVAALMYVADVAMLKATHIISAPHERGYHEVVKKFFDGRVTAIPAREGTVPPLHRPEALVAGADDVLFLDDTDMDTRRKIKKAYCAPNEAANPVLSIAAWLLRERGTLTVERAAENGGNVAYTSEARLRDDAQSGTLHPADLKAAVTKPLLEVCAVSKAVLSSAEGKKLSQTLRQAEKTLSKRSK

[8] = biological target: T4, Tyrosyl-tRNA synthetase, putative (Trypanosoma cruzi (strain CL Brener)); test: Trypanosoma cruzi tyrosyl tRNA synthetase (TcYRS) SOP; assay type: functional; conditions: 30 µM
[9] = biological target: Chromo domain-containing protein 1 (Saccharomyces cerevisiae (strain ATCC 204508 / S288c) (Baker's yeast)) (UniProt P32657); test: ScCHD-1 Enzyme Inhibition Assay; assay type: functional; conditions: 30 µM; note: in the data most compounds retested in dose-response had high values
Sequence of Chromo domain-containing protein 1 (Saccharomyces cerevisiae (strain ATCC 204508 / S288c) (Baker's yeast)) (P32657 whole entry, the tested form may be a part): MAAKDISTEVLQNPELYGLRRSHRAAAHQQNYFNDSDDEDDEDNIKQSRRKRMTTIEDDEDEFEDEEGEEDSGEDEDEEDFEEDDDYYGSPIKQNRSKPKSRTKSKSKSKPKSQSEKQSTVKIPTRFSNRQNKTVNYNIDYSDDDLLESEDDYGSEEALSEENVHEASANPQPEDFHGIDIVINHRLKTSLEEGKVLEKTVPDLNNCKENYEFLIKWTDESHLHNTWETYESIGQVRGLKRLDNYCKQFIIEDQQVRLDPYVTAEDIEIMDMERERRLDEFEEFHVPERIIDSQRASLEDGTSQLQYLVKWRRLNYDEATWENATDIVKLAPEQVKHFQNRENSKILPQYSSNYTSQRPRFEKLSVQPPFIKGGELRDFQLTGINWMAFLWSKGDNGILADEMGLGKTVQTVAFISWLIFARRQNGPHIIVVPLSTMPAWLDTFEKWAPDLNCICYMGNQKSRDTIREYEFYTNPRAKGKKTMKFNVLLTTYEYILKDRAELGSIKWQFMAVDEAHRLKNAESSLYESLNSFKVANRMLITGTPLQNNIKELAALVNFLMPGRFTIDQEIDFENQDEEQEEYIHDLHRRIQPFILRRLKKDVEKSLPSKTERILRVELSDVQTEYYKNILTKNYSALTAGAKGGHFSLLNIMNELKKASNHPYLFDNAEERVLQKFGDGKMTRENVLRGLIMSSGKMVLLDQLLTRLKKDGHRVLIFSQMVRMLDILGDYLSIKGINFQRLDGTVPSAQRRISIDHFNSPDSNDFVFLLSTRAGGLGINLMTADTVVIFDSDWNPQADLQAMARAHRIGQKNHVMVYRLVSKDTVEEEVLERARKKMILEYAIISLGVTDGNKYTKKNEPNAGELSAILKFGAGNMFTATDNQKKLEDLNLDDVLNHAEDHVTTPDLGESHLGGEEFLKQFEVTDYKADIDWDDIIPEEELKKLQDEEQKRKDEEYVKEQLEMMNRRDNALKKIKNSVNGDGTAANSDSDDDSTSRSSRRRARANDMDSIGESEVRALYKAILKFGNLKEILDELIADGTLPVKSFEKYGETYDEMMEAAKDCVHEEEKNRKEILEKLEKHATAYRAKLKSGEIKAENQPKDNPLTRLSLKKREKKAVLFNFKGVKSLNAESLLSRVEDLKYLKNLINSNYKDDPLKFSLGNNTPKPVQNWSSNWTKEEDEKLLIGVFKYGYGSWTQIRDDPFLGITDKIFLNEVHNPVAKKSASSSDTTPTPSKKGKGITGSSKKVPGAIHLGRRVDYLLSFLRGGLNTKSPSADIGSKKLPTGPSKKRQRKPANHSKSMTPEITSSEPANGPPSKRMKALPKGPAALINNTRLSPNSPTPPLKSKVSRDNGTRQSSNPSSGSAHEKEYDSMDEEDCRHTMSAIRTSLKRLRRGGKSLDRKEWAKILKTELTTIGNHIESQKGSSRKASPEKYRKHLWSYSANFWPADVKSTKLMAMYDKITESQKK

Sequence of Protein translocase subunit SecA (Escherichia coli (strain K12)) (P10408 whole entry): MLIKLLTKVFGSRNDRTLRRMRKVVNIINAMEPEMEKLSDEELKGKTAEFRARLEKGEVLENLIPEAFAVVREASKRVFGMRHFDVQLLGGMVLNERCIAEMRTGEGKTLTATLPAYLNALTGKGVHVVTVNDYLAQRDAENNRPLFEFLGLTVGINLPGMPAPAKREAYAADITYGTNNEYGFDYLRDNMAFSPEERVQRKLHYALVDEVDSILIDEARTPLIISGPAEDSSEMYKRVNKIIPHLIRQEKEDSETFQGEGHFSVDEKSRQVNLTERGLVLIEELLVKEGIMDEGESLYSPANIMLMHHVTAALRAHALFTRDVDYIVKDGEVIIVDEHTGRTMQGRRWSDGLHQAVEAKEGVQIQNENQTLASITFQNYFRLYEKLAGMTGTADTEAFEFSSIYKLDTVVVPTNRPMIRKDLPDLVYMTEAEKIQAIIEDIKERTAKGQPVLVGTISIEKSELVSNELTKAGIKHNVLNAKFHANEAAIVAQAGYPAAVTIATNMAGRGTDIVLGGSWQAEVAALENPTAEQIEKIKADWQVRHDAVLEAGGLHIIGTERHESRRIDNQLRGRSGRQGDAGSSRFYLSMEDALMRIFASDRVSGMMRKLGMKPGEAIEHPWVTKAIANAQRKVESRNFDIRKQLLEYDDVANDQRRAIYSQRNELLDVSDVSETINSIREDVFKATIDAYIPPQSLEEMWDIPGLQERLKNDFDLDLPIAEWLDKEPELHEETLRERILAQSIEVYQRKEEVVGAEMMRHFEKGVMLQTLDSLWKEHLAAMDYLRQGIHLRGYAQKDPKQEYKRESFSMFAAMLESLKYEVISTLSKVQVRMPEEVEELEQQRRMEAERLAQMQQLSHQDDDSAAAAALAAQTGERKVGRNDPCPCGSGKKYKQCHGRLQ
Sequence of Sialic acid-binding Ig-like lectin 9 (Homo sapiens) (Q9Y336 whole entry): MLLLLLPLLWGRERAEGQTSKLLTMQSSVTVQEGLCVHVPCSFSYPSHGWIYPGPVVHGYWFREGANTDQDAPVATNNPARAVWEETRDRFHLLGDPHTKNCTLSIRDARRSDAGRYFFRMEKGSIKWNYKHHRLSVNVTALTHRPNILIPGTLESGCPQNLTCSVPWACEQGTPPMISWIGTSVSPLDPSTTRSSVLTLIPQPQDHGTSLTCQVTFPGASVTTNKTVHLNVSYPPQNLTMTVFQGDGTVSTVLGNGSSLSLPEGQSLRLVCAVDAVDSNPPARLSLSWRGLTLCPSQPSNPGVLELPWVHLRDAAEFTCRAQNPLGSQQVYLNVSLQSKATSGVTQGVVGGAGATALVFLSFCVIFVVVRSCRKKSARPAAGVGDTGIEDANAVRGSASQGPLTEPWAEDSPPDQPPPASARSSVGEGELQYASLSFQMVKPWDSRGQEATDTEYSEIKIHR

| Structure (SMILES) | Percent Effect [1] [%] | Percent Effect [2] [%] | Percent Effect [3] [%] | Percent Effect [4] [%] | Percent Effect (Trypanosoma cruzi) [%] | Percent Effect [5] [%] | Percent Effect [6] [%] | Percent Effect (Homo sapiens) [%] | Percent Effect [7] [%] | Percent Effect [8] [%] | Percent Effect [9] [%] |
| --- | --- | --- | --- | --- | --- | --- | --- | --- | --- | --- | --- |
| O=C(Cn1nc(-c2ccc(F)cc2)oc1=O)NCc1ccc(F)cc1 | 0.533 | 10.5 | -7.15 | -1.53 | -7.52 | -6.9 | 13.4 | 21 | 0.49 | 7.32 | -14.3 |
| CNS(=O)(=O)c1cccc(C(C)NCc2ccccc2)c1 (configuration not stated) | -0.281 | -2.7 | 1.68 | -2.19 | -5.08 | 1.67 | 3.63 | -5.59 | 2.97 | 1.22 | -1.16 |
| O=C1CC2(CCCCC2)CC(=O)N1CC(O)COCc1ccc(Cl)cc1 (configuration not stated) | -4.15 | -10.8 | -0.127 | -2.3 | -1.66 | -0.744 | -2.66 | 2.65 | -2.15 | -6.17 | 6.87 |
| COc1ncccc1C(=O)N1CC[C@H]2C[C@@H](C)O[C@@H]2C1 | -0.702 | 17.3 | 0.286 | -4.21 | -0.589 | -6.51 | 15.5 | -1.15 | 3.17 | 10.3 | -9.15 |
| Cc1nc(CNC(=O)Cn2nc(-c3ccc(F)cc3)oc2=O)cs1 | -2.4 | 15.8 | 10.4 | 6.52 | -1.32 | -4.21 | 3.17 | 8.37 | 7.35 | 12.2 | -5.84 |
| O=C(c1ccc(Cl)o1)N1CCCN(Cc2cscn2)CC1 | -5.01 | 15.6 | -7.43 | -4.3 | 4.02 | -2.74 | 16.1 | 0.576 | 6.67 | 14.1 | -17.3 |
| Cc1noc([C@H]2CC[C@@H]3[C@@H](CCN3S(C)(=O)=O)O2)n1 | -6.38 | 2.7 | 1.84 | -1.29 | 0.977 | 3.75 | 6.17 | -5.62 | 7.92 | 11 | -2.42 |
| CC(C)Cc1cc(C(=O)NCCc2ccc(S(C)(=O)=O)cc2)[nH]n1 | -3.28 | 2.63 | 9.53 | 3.29 | 3.8 | 0 | 12.9 | 24 | 0 | 10.4 | -3.35 |
| COc1cccc(C)c1C(=O)N1C[C@@H](CN(C)C)[C@@H](CO)C1 | -3.79 | 5.2 | -2.32 | 7.05 | 2.26 | -2.76 | 9.15 | -12.3 | 6.45 | 11.1 | -0.303 |
| NC(=O)NCC1CCCCN1C(=O)c1cccc(C(F)(F)F)c1 (configuration not stated) | -6.54 | 21.1 | -2.74 | 13.3 | 4.95 | -6.47 | 2.79 | -1.19 | 5.42 | 16.1 | -9.06 |
| Cc1noc([C@H]2C[C@@H]3CCN(C(=O)N(C)C)C[C@H]3O2)n1 | -0.638 | -2.7 | 6.92 | 9.3 | -2.25 | 0.319 | 15.5 | -7.89 | -1.08 | 2.56 | 0.431 |
| O=C(CN1CCOC(Cn2cccn2)C1)Nc1nccs1 (configuration not stated) | -3.64 | 21.6 | -3.52 | 14.3 | 6.22 | -1.29 | 8.8 | 7.16 | 5.94 | 25.6 | -6.75 |
| COc1ccnc(N2CCN(C(=O)c3csc(C4CC4)n3)CC2)n1 | -4.82 | 2.7 | 2.76 | -1.98 | -2.05 | 4.22 | -0.601 | 0.351 | 0 | 8.64 | -4.46 |
| CC(O)CN1CCN(C(=O)c2ccc(Cn3cccn3)cc2)CC1 (configuration not stated) | -4.02 | 18.9 | -8.57 | 7.3 | 7.08 | -9.22 | 6.67 | 3.34 | 7.39 | 25.9 | -12.3 |
| Cc1ccc(C(=O)N2CC[C@@H]3[C@H]2CCC(=O)N3c2ccccc2)o1 | -2.77 | 2.67 | 14 | -0.294 | 0.591 | 0.233 | -2.03 | 12.1 | 7.45 | 11.5 | 1.89 |
| CC1=Nc2c(c(=O)[nH]n2C(C)C)C(c2ccccc2)S1 (configuration not stated) | -5.22 | 4 | 12.2 | 5.15 | -0.786 | -3.7 | 12 | 32.4 | 22.2 | 28.2 | -3.79 |
| Cc1cccc(COC[C@]23COC[C@H]2CN(C(=O)c2ccsc2)C3)n1 | -1.49 | 5.41 | 1.58 | 0.368 | 1.95 | 27.9 | 10.9 | -2.76 | 8.91 | 13.4 | -5.97 |
| O=C(CCCc1cn[nH]c1)N1CCOCC(O)C1 (configuration not stated) | -5.63 | 0 | -4.88 | -7.04 | 0 | -0.455 | 5.86 | -11.9 | 5.38 | 10 | -3.63 |
| Cc1ccc(NS(=O)(=O)c2cc3c(c(C(=O)O)c2)OCCO3)c(F)c1 | -10.1 | 13.2 | -8.4 | 15.9 | 10.6 | 1.08 | 11.2 | -1.31 | 2.46 | 13.6 | -9.81 |
| O=C(Cc1ccsc1)N1CCC(n2nc(-c3ccco3)ccc2=O)CC1 | -7.59 | 6.76 | 16.2 | 33.6 | -2.17 | -4.41 | 13.9 | -0.185 | 9.68 | 6.49 | -13.4 |
| CCOCCC(=O)N1CCCN(Cc2csc(CC)n2)CC1 | -0.651 | 3.8 | 1.45 | 3.57 | -1.74 | 2.37 | 25.7 | 7.51 | 6.25 | 10.1 | -30.1 |
| Cc1cc(F)ccc1CN1CCC(O)(CN2CCCCC2)C1 (configuration not stated) | -6.21 | 5.33 | -7.83 | 3.56 | -1.46 | -1.04 | 19.2 | -1.85 | 4.92 | 8.64 | -4.93 |
